# Data as given in PubChem BioAssay AID1273 (Columbia University Molecular Screening Center, 2008).
# In all, about 130,000 compounds went through this assay and about 1,200 (0.92%) were called active.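 How the source made its calls: active means inhibition above the mean plus 3 SD, with well images judged a real hit on visual review (cut at about 60% in these data, passing the limit was not always enough); inconclusive means inhibition over the cutoff but images rejected on review; inactive means inhibition not above the cutoff.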 This excerpt belongs to a sample that is enriched for actives.
# Test: inhibitors of insulin promoter-driven GFP, primary screen, imaging, TRM-6 cells (human fetal islet line), eGFP reporter, cell count (AID 1273;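 on normalized cell count: cells exposed to compound for 48 h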)
# Settings: at 2 µM, reporter expression induced with tamoxifen; inhibition: stronger effect = higher value; normalized cell count: measured here: cell count, toxicity
Structure (SMILES),inhibition,normalized cell count [%]
Cc1ccccc1NC(=O)Cn1c(=O)n(CC2CCCO2)c(=O)c2ccccc21 (stereo not drawn),13.3% (inactive),106
O=C(O)C1C2CC2CN1C(=O)c1ccc(Cl)cc1Cl (stereo not drawn),-5.56% (inactive),121
CCN(/N=C/c1ccc(N(C)C)cc1)c1nc2ccccc2[nH]1,86.7% (active),159
COc1cccc(NC(=O)C2CCCN2C(=O)OCc2ccccc2)c1 (stereo not drawn),-34.4% (inactive),106
C/C(=C\C(=O)c1cccnc1)Nc1ccc(C)c(C)c1,85.7% (active),74
N/C(=N\OC(=O)N1c2ccccc2Sc2ccccc21)c1ccc(Br)cc1,79.3% (active),124
COC(=O)Cn1c2ccc(C)cc2c2nc(C)sc21,85.7% (active),32.4
Cc1nc(-c2ccc(NC(=O)c3cccs3)cc2)cs1,43.8% (inactive),89.3
CCc1ccc(/C=C2\SC(N3CCOCC3)=NC2=O)cc1,16.7% (inactive),199
O=C(O)Cc1ccc(NCc2ccccc2Cl)cc1,0% (inactive),111
Cc1cc(NC(=O)CN2C(=O)NC(CCc3ccccc3)C2=O)no1 (stereo not drawn),60% (inactive),76
Cc1ccc(Cl)c(NC(=O)CN2CCN(C=O)CC2)c1,-71.4% (inactive),117
CC(C)(C)SCCNC(=O)c1cccc([N+](=O)[O-])c1,-42.9% (inactive),85.5
C=CCNC(=O)COC(=O)CNC(=O)c1cc(Cl)cc([N+](=O)[O-])c1,83.3% (active),37
Cc1ccc(NC(=O)C2(N3CCC3=O)CCCCC2)cc1,-35.7% (inactive),133
C#CCOCCOCCOCCNc1nc(N2CCN(C(=O)[C@H](C(C)C)n3cc(CCO)nn3)CC2)nc(N2CCN(C(=O)[C@H](C(C)C)n3cc(CCO)nn3)CC2)n1,50% (inactive),117
CCCC(NC(=O)c1ccccc1)c1nc2ccccc2n1Cc1ccc(C(=O)OC)o1 (stereo not drawn),-17.5% (inactive),206
Cc1ccccc1N1C(=O)C(Oc2ccc(Cl)cc2)C1CNCC1CCCO1 (stereo not drawn),-11.8% (inactive),94.4
Nc1ccc(-c2nnc(-c3ccc(-c4ccccc4)cc3)o2)cc1,46.7% (inactive),46.6
O=C(CN1CCSCC1)N/N=C/c1ccc(Cl)cc1,35.3% (inactive),92.4
Brc1ccc(-c2nnc(-c3ccccc3)o2)o1,19.1% (inactive),142
CN(C)c1nccc(NCc2ccccc2)c1C#N,40.5% (inactive),140
Cc1ccc(O)c(CCc2ccccc2)n1,91.9% (active),94.3
O=C1c2ccccc2C(=O)N1CCC(O)C[N+](=O)[O-] (stereo not drawn),-17.6% (inactive),90.3
Cc1onc(C(=O)NN)c1C(=O)N1CCN(C(c2ccccc2)c2ccccc2)CC1,81.8% (active),29.3
CC(=O)c1cc(C#N)c(SCC(=O)C(C)(C)C)nc1C,65.4% (active),142
CCN(CC)CCNC(=O)c1sc2ncn(CC(=O)Nc3ccc(C)c(Cl)c3)c(=O)c2c1C,-14.3% (inactive),89.6

Structure (SMILES),inhibition,normalized cell count [%]
Cc1ccc(O/C=C2\OC(=O)c3ccccc32)cc1,81.2% (active),93
COC(=O)C(NS(=O)(=O)c1ccc(F)cc1)c1ccccc1 (stereo not drawn),-16.3% (inactive),140
Cc1nn(-c2ccccc2)c(C)c1/C=C/C(=O)OC(C)C(N)=O (stereo not drawn),68.8% (active),181
O=C(COC(=O)c1ccccn1)Nc1cccc2ccccc12,-83.3% (inactive),96
CCCNCc1cc(OCC)c(OCC(=O)Nc2ccccc2)cc1Br,0% (inactive),99
CC(=O)c1ccc(N2CCN(S(=O)(=O)c3c(C)[nH]c(=O)[nH]c3=O)CC2)cc1,-10% (inactive),114
O=C1CCC(C(=O)Nc2ccc(OC(F)F)cc2)N1 (stereo not drawn),72.7% (active),73.3
CCOC(=O)c1c(C)[nH]c(C2=NNC(=NC(C)COC)SC2)c1C (stereo not drawn),31.2% (inactive),87.8
CCCCCN1CC(O)=C(c2nc(-c3ccc(Cl)cc3)cs2)C1=N,81.1% (active),67.1
O=C(c1snnc1-c1ccccc1)N1CCOCC1,-30.2% (inactive),64.9
CN(C)c1ccc(C=NCCc2ccc(S(N)(=O)=O)cc2)cc1,31.2% (inactive),121
COc1ccccc1N(C)S(=O)(=O)c1ccc(Cl)c(C(=O)N2CCC(C(N)=O)CC2)c1,18.2% (inactive),83.5
Cc1ccc(C(=O)/C=C/c2c(C)nn(-c3ccccc3)c2Cl)cc1,-16.7% (inactive),102
COC(=O)C(CC(=O)Nc1cc(C)ccc1C)Nc1ccccc1OC (stereo not drawn),7.14% (inactive),131
CCn1c(SCc2ccccc2)nc2c(c1=O)SCC2,48.6% (inactive),108
Cc1ccc(N/C=C/C(=O)c2ccccc2)cc1C,7.69% (inactive),107
O=C(O)CCCc1ccccc1,-23.8% (inactive),97.5
Cc1cccc(N2C(=O)c3cccnc3C2=O)c1,11.4% (inactive),66.7
CN(C)c1ccc(/C=N\S(=O)(=O)c2ccccc2)cc1,-39.5% (inactive),46.9
COc1ccccc1CSc1nc2ccccc2[nH]1,-54.8% (inactive),124
CCN1CCN(c2ccc(NC(=O)c3cnccn3)cc2)CC1,-35.7% (inactive),74.9
Cc1ccsc1C(=O)N/N=C/c1ccc([N+](=O)[O-])cc1,6.67% (inactive),153
Cc1nn(CC#N)c(=O)n1N(C)c1ncc(C(F)(F)F)cc1Cl,30% (inactive),84.4
O=C(CSc1ccsc1[N+](=O)[O-])N1CCCCC1,-33.3% (inactive),80.7
COc1ccc(N2CCN(c3ccc([N+](=O)[O-])cc3Cl)CC2)cc1,7.69% (inactive),106
CC(C)(C)c1cc(=O)n2c(nc3ccccc32)[nH]1,29.4% (inactive),245
Cc1ccc(NC(=O)CSc2nnc(-c3cnccn3)n2Cc2ccco2)cc1C,-21.6% (inactive),100
